Screening results: PubChem BioAssay, Broad Institute
aSyn UTR act: Activators working through SNCA 5'UTR binding (MLPCN) | alpha-synuclein 5'UTR reporter, activators screen | hit rate 7.1% among 300,000 | AID 1814 | activity score, % (tested at 7.5 µM), hits read low; in the data active = activity score below about -60%
Active calls of the source: *. Not all results are given here.

SMILES	aSyn UTR act
O=C(NNC(=S)Nc1ccccc1)c1ccc2ncccc2c1	-97*
Clc1nnc(N/N=C/c2ccccc2)c2ccccc12	-268*
O=C(/C=C/c1cccnc1)c1ccc(NC(=O)c2cccc(Br)c2)cc1	-103*
Cc1nc(C(C)NC(=O)CCc2nnc(CCCc3ccccc3)o2)c(C)s1 (stereo not given)	-174*
Cc1ccc(N/N=C/c2ccc3c(c2)OCCO3)cc1Cl	-87*
O=C(Cc1cccc2ccccc12)Nc1ccc2c(c1)C(=O)NC2=O	-65*
C/C(=N\NC(=O)Nc1ccccc1)c1ccccc1	-80*
Cc1ccc2oc(-c3cccc(NC(=O)C4CCCO4)c3)nc2c1 (stereo not given)	-181*
O=c1[nH]c2ccccc2nc1-c1ccccc1	-73*
CCS(=O)(=O)N1N=C(c2cccs2)CC1c1cc2cc(C)ccc2nc1Cl (stereo not given)	-67*
C=CCNc1nc(-c2ccc(O)c(C(N)=O)c2)cs1	-78*
Cc1ccnc(Nc2nc(-c3ccccc3)cs2)c1	-155*
Fc1ccccc1-c1nc(-c2ccc(Cl)cc2)no1	-203*
CC(=O)c1c(C)[nH]c(C(=O)Nc2ccc3c(c2)OCCO3)c1C	-144*
O=C(N/N=C/c1ccc(N2CCOCC2)cc1)c1ccccn1	-103*
CCc1ccc(C(=O)Cc2cc3cccc(OC)c3oc2=O)cc1	-105*
CC1(C)CNc2cc(N)ccc2S1	-74*
C[C@H]1Oc2ccccc2C(=O)C1C(=O)c1ccccc1 (stereo not given in full)	-100*
O=c1c2cc(-c3ccccc3)sc2ncn1/N=C/c1ccco1	-140*
COc1cc(C)ccc1OCc1cc(C(=O)N(Cc2c(C)nn(C)c2C)C2CC2)no1	-81*
COCCNC(=O)/C(C#N)=C/c1ccc(OCc2ccc(F)cc2)cc1	-73*
Cc1ccc(/C=C/C(=O)Nc2ccc(N(C)C)cc2)o1	-193*
Cc1cc(Cl)c2oc(C(=O)N(C)C3CCOC3)c(C)c2c1 (stereo not given)	-108*
COc1ccc(-c2ccc(OC)cc2)cc1	-120*
CC1(C)CNC(=O)c2sc(NC(=O)c3ccccc3)nc2C1	-155*
SMILES	aSyn UTR act
COC(=O)C(Cc1ccc(OC(=O)c2ccc(Cl)cc2)cc1)N1Cc2ccccc2C1=O (stereo not given)	-124*
CCOc1ccc(NC(=O)c2ccccc2OCC(=O)c2ccccc2)cc1	-83*
Cc1cccc(-n2ncc3c(NCc4ccco4)ncnc32)c1	-549*
O=C1c2ccccc2NC(c2ccc3c(c2)OCO3)N1O (stereo not given)	-121*
Cc1cc(C)nc(Nc2n[nH]c(-c3ccc(C(C)(C)C)cc3)n2)n1	-129*
O=C(CSCc1ccccc1)Nc1ccc(Cl)cn1	-134*
N#C/C(=C\c1ccc(OCc2ccc(C(=O)O)cc2)cc1)C(=O)N1CCOCC1	93
COc1ccccc1N1CCN(/N=C/c2cccc(Cl)c2)CC1	-196*
CN(C)S(=O)(=O)c1ccc(NC(=O)c2ccccn2)cc1	-79*
CC1=CN2C(=N)/C(=C/c3ccc(Sc4ccc(C)cc4)o3)C(=O)N=C2S1	-78*
CCCCNC(=O)C1CCN(Cc2ccc(OCc3ccccc3)cc2)CC1	-219*
COC(=O)c1ccccc1NC1=C/C(=N\S(=O)(=O)c2cccs2)c2ccccc2C1=O	-91*
Cc1nnc2n(c1=O)N=C(c1ccc(Cl)cc1)CS2	-93*
Cc1cc(=O)[nH]c(SCCOc2ccc3c(c2)CCC3)n1	-107*
Cc1occc1C(=O)N=Nc1c(O)n(C)c2ccccc12	-247*
COC(=O)c1ccc(NC(=O)C(=O)c2c[nH]c3ccccc23)cc1	-93*
Cc1c(C(=O)Nc2cccc(Cl)c2)c2ccccn2c1CCc1ccncc1	-103*
COc1ccc2c(c1)CCC/C2=N\NC(=O)c1ccoc1C	-70*
Cc1cc(NCCCn2ccnc2)n2ncc(-c3ccc(Cl)cc3)c2n1	60
CCc1nc(C)c(C(=O)N2CCCC(C(=O)Nc3cccc(-c4cccc(C)c4)c3)C2)o1 (stereo not given)	-77*
N/C(=N\OC(=O)c1ccccc1)c1cccnc1	-128*
COc1ccc(-c2nnc(-c3ccc(F)cc3)o2)cc1	-152*
O=C(Nc1nc(-c2ccccc2)cs1)c1ccc(Br)o1	-79*
Cc1ccc(OCc2nc(-c3ccccc3)no2)cc1	-122*
CCN1CCN(c2cc(C)c3cc(NC(=O)c4ccc(OC)c(OC)c4)ccc3n2)CC1	-72*
SMILES	aSyn UTR act
O=C(N/N=C/c1ccc2ccccc2c1)c1ccc(COc2ccc3c(c2)CCC3)o1	-72*
NC(=O)c1cnn(-c2cc(Oc3ccccc3)ncn2)c1N	-66*
COc1ccc(C2C(C#N)=C(N)N(c3ccccc3)C3=C2C(=O)CCC3)cc1Cn1cc([N+](=O)[O-])cn1 (stereo not given)	58
CCOc1ccc(NC(=O)CN(C)c2ccc(S(=O)(=O)N(C(C)C)C(C)C)cn2)cc1OCC	61
COc1cccc(C(=O)NC(=S)Nc2ccc(N(C)C)cc2)c1	-185*
O=C(Nc1cccs1)Nc1ccc(F)cc1F	-119*
CCSc1nc2ccccc2n1C(=O)/C=C/c1ccc(OC)c(OC)c1	-168*
COc1ccc(C(=O)n2c(N)nc3ccccc32)cc1OC	-177*
COCCNC(=O)c1ccc2c(c1)ncn2-c1cccc(C)c1	-75*
O=C(CSc1ccccn1)Nc1ccc2c(c1)CCC2	-77*
CN1/C(=C/C(=O)c2nc(S(C)(=O)=O)ncc2Cl)C(C)(C)c2ccccc21	57
N#Cc1cc2c([nH]c1=S)CCCCCC2	-71*
CCOC(=O)C(C(=O)OCC)C1N=C(N)N=C2Oc3ccccc3N21 (stereo not given)	-163*
COc1ccc(NC(=O)Nc2cc(C)ccc2F)cc1	-164*
COc1ccc(C(CC(=O)c2ccccc2)S(=O)(=O)c2ccc(C)cc2)cc1 (stereo not given)	-186*
Cn1c(SCc2ccccc2)nnc1-c1c[nH]c2ccccc12	-107*
C/C=C/c1ccc(OCC(=O)Nc2ccncc2)c(OC)c1	-72*
Nc1ncnc(N)c1N=Nc1ccccc1	112
CCOc1ccc(/C=N/NC(=O)Nc2ccccc2)cc1	-120*
CCC(=O)Nc1cccc(NC(=S)NC(=O)c2ccccc2)c1	-183*
COc1cc(C(=O)N/N=C/c2sccc2C)cc(OC)c1OC	114
CN(C)c1ccc(C(=O)/C=C/c2ccccc2)cc1	-159*
Cn1cccc1/C=C1\SC(=Nc2cccc(O)c2)NC1=O	-241*
O=C(N/N=C1\CCc2ccccc21)c1ccncc1	-160*
Cc1ccc(CN2CCN(CC(=O)N/N=C/c3ccccc3F)CC2)cc1	-63*
SMILES	aSyn UTR act
CC(=O)Nc1ccc2nc(-c3ccc(Br)o3)[nH]c2c1	-127*
O=C(Nc1cccnc1)C1CCN(S(=O)(=O)c2cccs2)CC1	-108*
c1ccc(Sc2cnc3ccccc3n2)cc1	-169*
c1ccc2[nH]c(-c3cscn3)nc2c1	-99*
CN(C)S(=O)(=O)c1cccc(NC(=O)COC(=O)c2cc3ccccc3oc2=O)c1	-105*
C/C(=N\Nc1ccc(Cl)c(C(=O)O)c1)c1ccc2c(c1)OCO2	-73*
CCCCC(=O)N/C(N)=N/c1nc2ccccc2o1	-206*
O=C(Nc1nc2cc3c(cc2s1)OCO3)c1ccco1	80
CC(C)c1nnc(NC(=O)COc2ccccc2[N+](=O)[O-])s1	-154*
CC(=O)Nc1cc(NC(C)=O)c(N=Nc2ccccc2)cc1C	-89*
COc1ccc(/C=C/C(=O)NC2CCCCCC2)cc1S(=O)(=O)N1CCOCC1	-75*
COC(=O)Cc1[nH]n(-c2ccccc2)c(=O)c1C(C)=Nc1ccccc1	-71*
c1ccc(-c2nnc(-c3ccncc3)o2)cc1	-89*
CCCC(=O)Nc1ccc(N2CCCCC2)cc1	-116*
CCOc1ccc(-n2nc3ccc(N)cc3n2)cc1	73
